# VP16 counter: inhibits Gal4-VP16 luciferase reporter, ROR gamma counter-screen; Drosophila S2 Gal4-VP16 UAS-luciferase, luminescence, 20 h; Potency, µM (top dose mostly 53.6 µM), most hits filed as inhibitors; actives 3.5% (n = 310,000); AID 2546;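 further: Gal4-VP16 expression switched on by copper sulfate through the metallothionein promoter; nearly all actives have a fitted effect of over 50% in size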
# RORgamma inh: blocks mouse ROR gamma transcriptional activity | Drosophila S2 Gal4-RORgamma UAS-luciferase reporter, 20 h | Potency, µM (highest dose often 53.6 µM), hits mostly inhibitors | actives 5.4% (n = 310,000) | AID 2551; further: nearly all actives have a fitted effect of over 60% in size
#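 A Gal4/UAS one-hybrid system in insect cells: metallothionein-promoter Gal4–ROR gamma fusion plus Photinus luciferase reporter. Copper sulfate 700 uM final, 20 hr ambient incubation, luminescent detection after 10 min with reagent.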
# TDP1 block: blocks human tyrosyl-DNA phosphodiesterase 1; recombinant TDP1, AlphaScreen DNA substrate cleavage; AID 485290; Q9NUW8; actives 0.28% (n = 350,000); Potency, µM (titrated, usually from 130 µM), actives largely listed as inhibitors; further: nearly all actives have a fitted effect of over 40% in size
# Target sequence (Q9NUW8 whole entry, looked up): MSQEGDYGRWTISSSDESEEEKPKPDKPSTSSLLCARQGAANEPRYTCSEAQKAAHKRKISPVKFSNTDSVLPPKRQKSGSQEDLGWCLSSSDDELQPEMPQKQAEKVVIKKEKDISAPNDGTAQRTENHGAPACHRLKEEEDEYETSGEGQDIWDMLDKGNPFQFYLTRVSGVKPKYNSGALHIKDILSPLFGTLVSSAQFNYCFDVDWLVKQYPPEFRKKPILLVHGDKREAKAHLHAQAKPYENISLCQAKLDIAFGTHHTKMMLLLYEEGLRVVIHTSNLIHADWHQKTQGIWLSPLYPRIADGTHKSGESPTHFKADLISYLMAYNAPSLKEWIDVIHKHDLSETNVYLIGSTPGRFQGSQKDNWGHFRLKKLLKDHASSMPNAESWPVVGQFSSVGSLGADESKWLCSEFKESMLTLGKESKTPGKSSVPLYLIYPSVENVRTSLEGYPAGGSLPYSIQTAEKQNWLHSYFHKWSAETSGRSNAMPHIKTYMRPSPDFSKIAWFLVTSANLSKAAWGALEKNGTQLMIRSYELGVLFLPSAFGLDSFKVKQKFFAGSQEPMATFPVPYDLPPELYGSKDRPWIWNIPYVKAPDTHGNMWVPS
#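 E. coli-derived human Tdp1, 1 nM final. Cpd preinc 15 min RT; substrate 15 nM final, 5 min RT; AS bead mix 10 ug/ml final, 10 min RT. Signal loss = tyrosine-FITC cleavage. No-enzyme wells = max signal.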
# DT40 TDP1 no CPT: qHTS for Inhibitors of human tyrosyl-DNA phosphodiesterase 1 (TDP1): qHTS in cells in absence of CPT. actives 15% (n = 420,000). DT40 Tdp1-/- hTDP1 cells, no CPT, ATP luminescence, 48 h. Potency, µM (highest dose often 46.2 µM), actives largely listed as inhibitors; further: nearly all actives have a fitted effect of over 55% in size
#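 DT40 Tdp1-/-;hTDP1 cells, no CPT (DMSO vehicle only), 400 cells/well; compounds pin-transferred; ≥48 hr, 37 °C; CellTiter-Glo 30 min RT dark, luminescence read.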
# DT40 TDP1 CPT: growth inhibition of DT40 Tdp1-/-;hTDP1 cells with camptothecin (screen for TDP1 inhibitors); chicken DT40 Tdp1-/-;hTDP1 cells + 20 nM CPT, ATP luminescence, 48 h; Potency, µM (titrated, usually from 46.2 µM), actives largely listed as inhibitors; actives 12% (n = 420,000); AID 686979; further: nearly all actives have a fitted effect of over 55% in size
#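 Cell growth measured by CellTiter-Glo luminescence after a minimum 48 h, 37 C compound exposure with 20 nM CPT in Tdp1-knockout DT40 cells stably expressing hTDP1, seeded 400/well; qHTS titration format.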
# A number is an active result; 0 = inactive; ? = inconclusive; - = not tested or not shown; ! = not active in a repeat; [ ] = dose if it differs, or a comment. Shown are actives, neighbours in structure and some others; about 19% of the full set was active somewhere. The call rests on the fitted dose curve; in most records, active means well fitted curve in the direction sought with a large enough effect; inconclusive means small, poorly fitted or top-dose-only effect, or another doubt; inactive means no such curve, though single readings can be large; an effect the other way counts as inactive or inconclusive.
SMILES,VP16 counter,RORgamma inh,TDP1 block,DT40 TDP1 no CPT,DT40 TDP1 CPT
CCOc1ccc(C(C(=O)NC2CCCC2)N(Cc2ccccc2)C(=O)c2nsc(Cl)c2Cl)cc1 (configuration not stated),0,0,0,18µM,21µM
CCOc1ccc(/C=C2\SC(=S)N(CCC(=O)N(CCO)c3ccccc3)C2=O)cc1,?,0,-,?,?
Cc1cc(C)n(CC(=O)c2cccc(N)c2)n1,0,0,0,0,0
COc1cc(OC)c(OC)cc1C=NCC1(c2ccccc2)CCCC1,0,0,0,0,0
CCCOC(=O)CSc1nnc(-c2cc(OC)c(OC)c(OC)c2)o1,0,0,0,0,0
Cc1ccc(NC(=O)CC2Oc3ccc(C)cc3NC2=O)c(C)c1 (configuration not stated),0,0,0,21µM,?
Cc1ccc(-c2[nH]nc(N)c2N=Nc2cccc(Cl)c2C)cc1,?,?,0,13µM,?
C[C@H](CO)N1C[C@H](C)[C@H](CN(C)C(=O)c2ccccc2)Oc2cc(Br)ccc2S1(=O)=O,-,-,-,0,0
CCC(O)(CC)C(=O)NN(C(=O)CCl)c1ccccc1,0,0,0,15µM,13µM
COC(=O)c1c(NC(=O)CCl)sc(C(=O)N2CCOCC2)c1C,1.78µM,10µM,0[0.0935 µM],5.17µM,?
CCC1CN(C(=O)N2CCC(C(=O)NCCc3cc(OC)ccc3OC)CC2)c2ccccc2O1 (configuration not stated),-,-,0,21µM,16µM
CCOC(=O)N1CCN(C(=O)Cn2nc(C)n3nc(-c4ccc(OC)cc4)cc3c2=O)CC1,0,0,0,?,?
Nc1[nH]c(N=NC(=O)c2ccc(Cl)cc2)c2ccccc12,?,5.6µM,0,0,0
COc1ccc(OC)c(/C=N/NC(=O)c2ccc(N(C)S(=O)(=O)c3ccccc3)cc2)c1,0,0,0,?,0
COc1ccc(C[C@@H]2OC3(C=CC(=O)C=C3)O[C@H]2Cc2ccc(OC)cc2)cc1,-,-,-,0.37µM,0.41µM
COc1cccc(NC(=O)C2CCCN2C(=O)NC2CCCCC2)c1 (configuration not stated),0,0,-,0,0
C[C@@H]1CN([C@H](C)CO)S(=O)(=O)c2ccc(Br)cc2O[C@H]1CN(C)C(=O)C1CC1,-,-,-,0,0
O=C1N(c2ccccc2)c2ccccc2C1(O)C(F)(F)F (configuration not stated),0,0,-,0,0
COc1ccc(NS(=O)(=O)c2ccc(-c3coc(C)n3)cc2)c(OC)c1,0,?,0,0,23µM
CCC(O)CNC(=O)NC(=C(Cl)Cl)c1ccc(C)c(F)c1 (configuration not stated),?,0,0,10µM,?
O=C(NC12CC3CC(CC(C3)C1)C2)C1CC(=O)N(c2ccc(Br)cc2)C1 (configuration not stated),0,0,0,23µM,13µM
COc1ccccc1OCC(=O)O,0,0,0,0,0
Cc1[nH]n2c(=O)c(C#N)c(-c3ccccc3)nc2c1-c1ccccc1,0,0,0,0,0
Cc1nn(-c2ccc(C(=O)O)cc2)c2c1C(=O)CC(C)(C)C2,0,0,-,0,0
COc1ccc(OC)c(CNS(=O)(=O)c2ccc(-c3coc(C)n3)cc2)c1,-,-,0,21µM,?
SMILES,VP16 counter,RORgamma inh,TDP1 block,DT40 TDP1 no CPT,DT40 TDP1 CPT
O=C(CN1CCOCC1)N1CCc2ccccc2C(c2ccccc2)C1 (configuration not stated),0,?,0,?,0
Cc1ccc(OCCC(=O)N(CCC(C)C)c2c(N)n(Cc3ccccc3)c(=O)[nH]c2=O)cc1,-,-,0,21µM,0
CCOC(=O)c1nn(-c2ccc(F)cc2)c2c1CC/C2=C/c1ccccc1,0,?,0,0,0
CNC(=S)Nc1sc2c(c1C(=O)OC)CCC2,?,1.3µM,0,?,0
O=C1NCCOC(=O)[C@H](Cc2ccc(F)cc2)C/C=C\C[C@H]1CC(=O)N(CCO)Cc1ccccc1,-,-,0,9.2µM,8.2µM
O=C1c2cc(CO)cc(O)c2C(=O)c2c(O[C@@H]3OC(CO)[C@@H](O)[C@@H](O)[C@@H]3O)cccc21 (some centres not stated),-,-,-,0,0
S=C(NCCc1ccc(Cl)cc1)NCc1ccco1,0,11.2µM,0,0,0
COc1ccc(S(=O)(=O)NCC2CCCN(Cc3ccccc3C)C2)cc1 (configuration not stated),0,0,0,0,0
O=[N+]([O-])c1cccc(/C=C/c2ccc3cccc(O)c3n2)c1,4.5µM,3.2µM,-,3.7µM,4.6µM
CCOC(=O)c1c(NC(=O)COc2cccc3c2CCN(Cc2ccc(F)cc2)C3=O)sc2c1CCC2,0,0,0,-,-
COc1cc2c(C#N)c(N3CCOCC3)nc(N)c2c(N)n1,?,0,0,23µM,13µM
CCOc1ccc(CNC(=O)c2ccc3c(c2)c(C)c(C)n3C)cc1,-,-,0,?,?
CCCCCn1c(=O)[nH]c2cc(C(=O)N3CCN(c4cccc(C(F)(F)F)c4)CC3)ccc2c1=O,-,-,0,7.3µM,10µM
COc1ccc(NC(=O)CN(C)C(=O)c2ccc3[nH]c4c(c3c2)CC(C)CC4)cc1 (configuration not stated),-,-,0,23.1µM,0
CCc1ccc(CN(Cc2ccco2)C(=O)c2ccc(OC)cc2)cc1,-,-,0,23µM,?
Cc1noc(C)c1-c1cc(NCCN2CCOCC2)ncn1,?,0,-,0,0
COc1ccc(C(=O)N2CCC3(CC2)CCN(c2cccc(-c4ccccc4)c2)CC3)cc1,0,0,-,0.23µM,0.12µM
C#CCNC(=O)C[C@@H]1C[C@@]2(C(=O)OC)CCCCC=C2N(CCC2=CCCCC2)C1=O,-,-,-,18.4µM,?
CC(=O)c1cccc(NS(=O)(=O)c2c(C)nc3sc(C)cn3c2=O)c1,-,-,0,14.6µM,18.4µM
O=C(NCCN1CCN(C(=O)c2cc3ccccc3oc2=O)CC1)c1cc2ccccc2oc1=O,0,0,0,0,0
CC1=C(C(=O)OCc2ccccc2)C(c2ccc(Cl)cc2)NC(=O)N1CCCC(=O)O (configuration not stated),0,16µM,-,?,0
COc1ccc(N2CCN(C(CNC(=O)c3ccc(OC)c(OC)c3)c3cccnc3)CC2)cc1 (configuration not stated),-,-,0,?,0
COc1ccc(C(=O)/C=C/Nc2ccccn2)c(OC)c1,0,0,0,?,0
O=C(c1cccs1)N1N=C(c2ccccc2)CC1c1ccccc1 (configuration not stated),0[0.365 µM],0,0,?,?
CCOC(=O)C1=C(C)NC(SCC(=O)OC)=C(C#N)C1c1ccc(C(=O)OC)cc1 (configuration not stated),0,0,0,23µM!,?
SMILES,VP16 counter,RORgamma inh,TDP1 block,DT40 TDP1 no CPT,DT40 TDP1 CPT
COc1cccc(NC(=O)c2cc(=O)c3ccccc3o2)c1,0,0,0,?,0
O=C(Nc1ccccc1N1CCN(C(=O)c2ccc(Cl)cc2)CC1)c1cc(Br)ccc1Cl,0,0,0,15µM,?
O=C(NC(=S)NCCc1ccc(Cl)cc1)c1ccco1,?,8.91µM,0,0,0
Cn1c(=O)c2c(SCc3cccnc3)nc(CC(C)(C)C)nc2n(C)c1=O,0,?,0,18µM,15µM
COc1cc(/C=N/NC(=O)C2COc3ccccc3O2)cc(OC)c1OC (configuration not stated),0,0,0,0,0
C/C(=N\NC(=O)c1c([N+](=O)[O-])c(C)nn1C)c1ccc(NC(=O)C2CCCC2)cc1,0,0,0,0.18µM,0.16µM
COc1ccccc1/C=C/c1ccc2cccc(O)c2n1,?,3.98µM,-,?,?
CCc1nc2ccc(C(=O)NCC3CCCCC3)cn2c1N(CCC(C)C)CCN(C)C,-,-,-,25.9µM,18.4µM
